Among the test systems are NCI-H23 lung; NCI-H226 lung; NCI-H322M lung; HOP-62 NSCLC; NCI-H460 lung; HOP-92 NSCLC; NCI-H522 lung; A549/ATCC NSCLC; 786-0 renal; COLO 205 colon.
Holding throughout (assay): NCI-60 one-dose screen, 48 h (100 = growth as untreated, 0 = no growth, -100 = all killed)
Common to all, as to conditions: 10 µM

Compounds without any hit were thinned out: in the full panel of roughly 83,000, 20% have a hit.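 Interpretation: 100, growth as untreated; towards 0, rising growth inhibition; 0, no net growth; 0 to -100, cell death. Compounds scoring below 10 were considered active.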 Unmarked numbers belong to inactive results. Activity calls are given as the source filed them.

Turning to `COc1cc(Cn2c(-c3ccccc3)cc3c2-c2oncc2CC3)cc(OC)c1`, the growth in the assay with NCI-H23 lung was 23.7%; in the assay with NCI-H226 lung, -3.31% (active); with NCI-H322M lung, 8.6% (active); with HOP-62 NSCLC it was 60.5%; in the assay with NCI-H460 lung it was -0.835% (active); in the assay on HOP-92 NSCLC it was 48.8%. Moreover, the growth in the assay on NCI-H522 lung is -17.2% (active); with A549/ATCC NSCLC it was 23.3%; with 786-0 renal it was 37.6%; with COLO 205 colon, -29.6% (active).

Regarding `CC(C)C[C@H](NC(=O)Cn1ccc2ccccc2c1=O)B(O)O`, the growth with NCI-H23 lung was 74.5%; with NCI-H226 lung, 11.5%; in the assay with NCI-H322M lung, 102%; with HOP-62 NSCLC, 98.4%; in the assay with NCI-H460 lung, 106%; in the assay on HOP-92 NSCLC, 99%. Besides, the growth is 28.6% with NCI-H522 lung, 70.3% in the assay with 786-0 renal and 62.2% in the assay on COLO 205 colon.

Consider `COc1ccccc1CNCCCN1C(=O)c2ccc3c4c(ccc(c24)C1=O)C(=O)N(CCCNCCNCCCN)C3=O`, for which the growth is 6.85% (active) in the assay on NCI-H23 lung; 39.9% in the assay on NCI-H226 lung; 27.9% with NCI-H322M lung; 6.29% (active) in the assay with NCI-H460 lung; 66.3% in the assay with HOP-92 NSCLC; -0.0156% (active) with NCI-H522 lung. Further, the figures for the growth with A549/ATCC NSCLC, with 786-0 renal and in the assay on COLO 205 colon were 6.04% (active), 45.4% and -59.4% (active), respectively.

Turning to `CCc1c(C(=O)NCc2c(O)ccc3cccc(O)c23)[nH]c(C)c1C(C)=O`, the growth with NCI-H23 lung was 23.4%; in the assay with NCI-H226 lung, 52.7%; in the assay with NCI-H322M lung it was 69.5%; in the assay on NCI-H460 lung it was 43.4%; in the assay with HOP-92 NSCLC, 32.8%; with NCI-H522 lung, 11.4%. Also, the values for the growth with A549/ATCC NSCLC, in the assay with 786-0 renal and with COLO 205 colon were 27.3%, 60.9% and 69.5%, respectively.

Consider `COc1cc(CSc2nc3ccc(C)cc3c(=O)n2-c2ccccc2)cc(OC)c1OC`, for which the growth in the assay with NCI-H23 lung was 22%; in the assay with NCI-H226 lung it was 48.3%; in the assay on NCI-H322M lung, 47.4%; in the assay with NCI-H460 lung, 20.2%; in the assay with HOP-92 NSCLC, 67.9%; in the assay with NCI-H522 lung it was 8.32% (active). Further, the growth in the assay with A549/ATCC NSCLC is 39.3%; with 786-0 renal, 37.6%; in the assay with COLO 205 colon, -24.2% (active).

`N#Cc1c2c([nH]c(=O)c1C(N)=O)CCCCC2`: the growth was 100% in the assay with NCI-H23 lung; 100% in the assay with NCI-H226 lung; 97.6% with NCI-H322M lung; 105% in the assay with NCI-H460 lung; 112% in the assay with HOP-92 NSCLC; 90.7% with NCI-H522 lung. Moreover, the growth with A549/ATCC NSCLC is 91.3%; with 786-0 renal, 98.5%; with COLO 205 colon, 102%.

With `COCCNCC(O)Cn1c2ccc(Cl)cc2c2cc(Cl)ccc21` (stereo unspecified), the growth was -36.8% (active) in the assay with NCI-H23 lung; 43.1% with NCI-H226 lung; -20.1% (active) in the assay on NCI-H322M lung; 5.55% (active) with NCI-H460 lung; 135% in the assay with HOP-92 NSCLC; -62.8% (active) with NCI-H522 lung. Further, the growth with A549/ATCC NSCLC was -10.2% (active); with 786-0 renal, 21.9%; in the assay with COLO 205 colon it was -67.9% (active).

On to `Cc1ccc2nc3[nH]c(=O)[nH]c(=O)c3c(N)c2c1`, for which the growth with NCI-H23 lung was 91.9%; with NCI-H226 lung, 100%; in the assay on NCI-H322M lung it was 73.3%; in the assay with NCI-H460 lung it was 81.2%; with HOP-92 NSCLC, 76%; in the assay on NCI-H522 lung, 83.9%. Moreover, the figures for the growth in the assay with A549/ATCC NSCLC, in the assay on 786-0 renal and with COLO 205 colon were 89%, 78.7% and 91.2%, respectively.

Consider `CC(C)CCN(CCCNc1c2c(nc3cc(Cl)ccc13)CCCC2)CCC(C)C`, for which the growth in the assay on NCI-H23 lung was 62.3%; in the assay on NCI-H226 lung, 53.8%; in the assay with NCI-H322M lung it was 75%; in the assay with NCI-H460 lung it was 55.7%; in the assay with HOP-92 NSCLC, 12.3%; in the assay with NCI-H522 lung, 82.1%. Moreover, the figures for the growth with A549/ATCC NSCLC, in the assay with 786-0 renal and in the assay with COLO 205 colon were 85.4%, 80.1% and 32.6%, respectively.

`COc1ccc(C2=NNC(c3sc(Cl)nc3Cl)C2)cc1` (stereo unspecified): the growth in the assay on NCI-H23 lung is 93.7%; in the assay with NCI-H226 lung it was 54.4%; with NCI-H322M lung, 90.3%; with NCI-H460 lung it was 103%; in the assay with HOP-92 NSCLC, 75.2%; with NCI-H522 lung it was 9.05% (active). Also, the results for the growth in the assay with A549/ATCC NSCLC, in the assay with 786-0 renal and in the assay on COLO 205 colon were 94.7%, 99.2% and 63.1%, respectively.

Consider `CCCCCCCCCCCCCC[n+]1ccc(C)cc1`, for which the growth with NCI-H23 lung was -19% (active); in the assay on NCI-H226 lung, 31.7%; in the assay with NCI-H322M lung, 5.57% (active); in the assay on NCI-H460 lung it was -74.1% (active); with HOP-92 NSCLC it was -49.7% (active); in the assay with NCI-H522 lung, -11.8% (active). Moreover, the values for the growth with A549/ATCC NSCLC, in the assay on 786-0 renal and in the assay on COLO 205 colon were -30.5% (active), -3.94% (active) and -89.9% (active), respectively.

With `CCOc1nc(-c2ccccc2)cc2c(O)c(C(=O)N/N=C/c3ccc(OC)cc3)[nH]c(=O)c12`, the growth in the assay on NCI-H23 lung was 97.9%; with NCI-H226 lung, 109%; in the assay on NCI-H322M lung, 124%; in the assay on NCI-H460 lung, 101%; in the assay on HOP-92 NSCLC it was 74.6%; with NCI-H522 lung, 83.1%. In addition, the growth in the assay with A549/ATCC NSCLC was 110%; in the assay with 786-0 renal it was 116%; in the assay with COLO 205 colon it was 87.7%.

`CCOC(=O)c1ccc(N(C=O)CCC(=O)CCl)cc1`: the growth in the assay on NCI-H23 lung is 19.5%; in the assay with NCI-H226 lung, 36.2%; with NCI-H322M lung, 75.6%; with NCI-H460 lung it was 4.12% (active); in the assay with HOP-92 NSCLC, -7.96% (active); in the assay with NCI-H522 lung it was -71.9% (active). In addition, the growth in the assay with A549/ATCC NSCLC was 12.3%; in the assay on 786-0 renal, 2.2% (active); in the assay on COLO 205 colon it was -9.81% (active).

Regarding `CCc1ccc(Nc2cc(C)nc3nc(C)nn23)cc1`, the growth was 3.75% (active) in the assay with NCI-H23 lung; 62.1% with NCI-H226 lung; 61.7% in the assay with NCI-H322M lung; -43.3% (active) with NCI-H460 lung; -3% (active) in the assay on HOP-92 NSCLC; -14.6% (active) in the assay with NCI-H522 lung. Moreover, the growth was -17.6% (active) with A549/ATCC NSCLC, 34.8% in the assay with 786-0 renal and -96.4% (active) in the assay on COLO 205 colon.

For the molecule `COc1cc(NS(C)(=O)=O)ccc1Nc1c2ccc(Cl)cc2nc2c(OC)cccc12`, the growth with NCI-H23 lung is -23.6% (active); in the assay with NCI-H226 lung, -37.4% (active); in the assay on NCI-H322M lung, 57.5%; with NCI-H460 lung, -46.9% (active); in the assay on HOP-92 NSCLC, 14.5%; with NCI-H522 lung it was -6.02% (active). Moreover, the growth with A549/ATCC NSCLC was -7.09% (active); in the assay on 786-0 renal it was -39.5% (active); with COLO 205 colon it was 34.3%.

These data come from PubChem BioAssay (NCI).
